Where a name gives a salt, the structure may show the parent alone. ± gives the standard deviation of the averaged measurements.
Experiments:
[1] = test system: Saccharomyces cerevisiae BY4741 SeMeCo community; assay: mean cell size (pixel area) (pixels); higher = larger cells; details: 10 µM; 24 h; SM minimal medium
Outline: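 Yeast cells were fixed with paraformaldehyde, imaged by automated confocal microscopy and analysed in Harmony to obtain mean cell pixel area per well. They came from a four-plasmid fluorescent Saccharomyces cerevisiae BY4741 community, each plasmid complementing one auxotrophy and carrying a fluorescent marker. Before imaging, 70 µl of culture at OD600 = 0.3 was incubated for 24 h in SM medium in 384-well plates predosed acoustically with drug (final 10 µM). Values are means of 3 replicates. Same SeMeCo high-content imaging drug screen: Selleck FDA-approved drugs at 10 µM, 24 h in SM medium, 384-well plates, 3 replicates.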

[2] = test system: Saccharomyces cerevisiae BY4741 SeMeCo community; assay: z-score of prototroph abundance vs DMSO median; higher = larger share of this subpopulation than in DMSO controls; details: 10 µM; 24 h; SM minimal medium; subpopulation (auxotrophy): Prototroph
Outline: (§1)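 Cells of a Saccharomyces cerevisiae BY4741 community, carrying four plasmids that each restored one auxotrophy and encoded a distinct fluorescent protein, were pre-grown overnight to OD600 1.0 and diluted to 0.3. A 70 µl volume was added to 384-well plates acoustically predosed with library drugs (10 µM final) and grown 24 h in minimal SM medium. After paraformaldehyde fixation, automated confocal microscopy was used, with single-auxotroph fluorescent strains for thresholds and autofluorescence correction. The abundance of each subpopulation was scored as a z-score against the vehicle-well median.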

[3] = test system: Saccharomyces cerevisiae BY4741 SeMeCo community; assay: z-score of subpopulation abundance vs DMSO median, subpopulation auxotrophic for M; higher = larger share of this subpopulation than in DMSO controls; details: 10 µM; 24 h; SM minimal medium; subpopulation (auxotrophy): M
Outline: as §1

[4] = test system: Saccharomyces cerevisiae BY4741 SeMeCo community; assay: z-score of subpopulation abundance vs DMSO median, subpopulation auxotrophic for L; higher = larger share of this subpopulation than in DMSO controls; details: 10 µM; 24 h; SM minimal medium; subpopulation (auxotrophy): L
Outline: as §1

[5] = test system: Saccharomyces cerevisiae BY4741 SeMeCo community; assay: z-score of subpopulation abundance vs DMSO median, subpopulation auxotrophic for U; higher = larger share of this subpopulation than in DMSO controls; details: 10 µM; 24 h; SM minimal medium; subpopulation (auxotrophy): U
Outline: as §1

[6] = test system: Saccharomyces cerevisiae BY4741 SeMeCo community; assay: z-score of subpopulation abundance vs DMSO median, subpopulation auxotrophic for H; higher = larger share of this subpopulation than in DMSO controls; details: 10 µM; 24 h; SM minimal medium; subpopulation (auxotrophy): H
Outline: as §1

[7] = test system: Saccharomyces cerevisiae BY4741 SeMeCo community; assay: z-score of subpopulation abundance vs DMSO median, subpopulation auxotrophic for LU; higher = larger share of this subpopulation than in DMSO controls; details: 10 µM; 24 h; SM minimal medium; subpopulation (auxotrophy): LU
Outline: as §1

[8] = test system: Saccharomyces cerevisiae BY4741 SeMeCo community; assay: z-score of subpopulation abundance vs DMSO median, subpopulation auxotrophic for HM; higher = larger share of this subpopulation than in DMSO controls; details: 10 µM; 24 h; SM minimal medium; subpopulation (auxotrophy): HM
Outline: as §1

[9] = test system: Saccharomyces cerevisiae BY4741 SeMeCo community; assay: z-score of subpopulation abundance vs DMSO median, subpopulation auxotrophic for HU; higher = larger share of this subpopulation than in DMSO controls; details: 10 µM; 24 h; SM minimal medium; subpopulation (auxotrophy): HU
Outline: as §1

[10] = test system: Saccharomyces cerevisiae BY4741 SeMeCo community; assay: z-score of subpopulation abundance vs DMSO median, subpopulation auxotrophic for UM; higher = larger share of this subpopulation than in DMSO controls; details: 10 µM; 24 h; SM minimal medium; subpopulation (auxotrophy): UM
Outline: as §1

[11] = test system: Saccharomyces cerevisiae BY4741 SeMeCo community; assay: z-score of subpopulation abundance vs DMSO median, subpopulation auxotrophic for HLU; higher = larger share of this subpopulation than in DMSO controls; details: 10 µM; 24 h; SM minimal medium; subpopulation (auxotrophy): HLU
Outline: as §1

[12] = test system: Saccharomyces cerevisiae BY4741 SeMeCo community; assay: z-score of subpopulation abundance vs DMSO median, subpopulation auxotrophic for HLM; higher = larger share of this subpopulation than in DMSO controls; details: 10 µM; 24 h; SM minimal medium; subpopulation (auxotrophy): HLM
Outline: as §1

[13] = test system: Saccharomyces cerevisiae BY4741 SeMeCo community; assay: z-score of subpopulation abundance vs DMSO median, subpopulation auxotrophic for HUM; higher = larger share of this subpopulation than in DMSO controls; details: 10 µM; 24 h; SM minimal medium; subpopulation (auxotrophy): HUM
Outline: as §1

[14] = test system: Saccharomyces cerevisiae BY4741 SeMeCo community; assay: z-score of subpopulation abundance vs DMSO median, subpopulation auxotrophic for LUM; higher = larger share of this subpopulation than in DMSO controls; details: 10 µM; 24 h; SM minimal medium; subpopulation (auxotrophy): LUM
Outline: as §1

[15] = test system: Saccharomyces cerevisiae BY4741 SeMeCo community; assay: z-score of subpopulation abundance vs DMSO median, subpopulation auxotrophic for HLUM; higher = larger share of this subpopulation than in DMSO controls; details: 10 µM; 24 h; SM minimal medium; subpopulation (auxotrophy): HLUM
Outline: as §1

[16] = test system: Saccharomyces cerevisiae BY4741 SeMeCo community; assay: z-score of subpopulation abundance vs DMSO median, subpopulation auxotrophic for HL; higher = larger share of this subpopulation than in DMSO controls; details: 10 µM; 24 h; SM minimal medium; subpopulation (auxotrophy): HL
Outline: as §1

[17] = test system: Saccharomyces cerevisiae BY4741 SeMeCo community; assay: z-score of subpopulation abundance vs DMSO median, subpopulation auxotrophic for LM; higher = larger share of this subpopulation than in DMSO controls; details: 10 µM; 24 h; SM minimal medium; subpopulation (auxotrophy): LM
Outline: as §1

C[C@]1(COc2ccc(N3CCC(Oc4ccc(OC(F)(F)F)cc4)CC3)cc2)Cn2cc([N+](=O)[O-])nc2O1 [Delamanid]
mean cell size [1]: 12.1 ± 0.19
z-score of prototroph abundance [2]: -0.2
z-score of subpopulation abundance [3]: -0.38
z-score of subpopulation abundance [4]: 1.53
z-score of subpopulation abundance [5]: -0.77
z-score of subpopulation abundance [6]: 0.86
z-score of subpopulation abundance [7]: 0.18
z-score of subpopulation abundance [8]: 0
z-score of subpopulation abundance [9]: -0.43
z-score of subpopulation abundance [10]: -0.53
z-score of subpopulation abundance [11]: 0.12
z-score of subpopulation abundance [12]: 0.05
z-score of subpopulation abundance [13]: -0.19
z-score of subpopulation abundance [14]: 0.42
z-score of subpopulation abundance [15]: 0.08

CN1C2CCC1CC(OC(=O)C(O)c1ccccc1)C2 (stereo unspecified) [Homatropine Bromide]
mean cell size [1]: 12.31 ± 0.032
z-score of prototroph abundance [2]: -0.38
z-score of subpopulation abundance [3]: -0.4
z-score of subpopulation abundance [4]: -0.11
z-score of subpopulation abundance [5]: 1.49
z-score of subpopulation abundance [6]: -0.41
z-score of subpopulation abundance [7]: 0.66
z-score of subpopulation abundance [8]: -1.06
z-score of subpopulation abundance [9]: 0.61
z-score of subpopulation abundance [10]: 0.94
z-score of subpopulation abundance [16]: -0.63
z-score of subpopulation abundance [11]: -0.08
z-score of subpopulation abundance [12]: -0.76
z-score of subpopulation abundance [13]: 0
z-score of subpopulation abundance [15]: 0.14

C#C[C@]1(O)CC[C@H]2[C@@H]3CCC4=Cc5oncc5C[C@]4(C)[C@H]3CC[C@@]21C [Danazol]
mean cell size [1]: 12.2 ± 0.23
z-score of prototroph abundance [2]: 0
z-score of subpopulation abundance [3]: -0.89
z-score of subpopulation abundance [4]: -0.15
z-score of subpopulation abundance [5]: 0.53
z-score of subpopulation abundance [6]: -0.48
z-score of subpopulation abundance [7]: 0.13
z-score of subpopulation abundance [8]: -0.49
z-score of subpopulation abundance [9]: 0.32
z-score of subpopulation abundance [10]: 0.52
z-score of subpopulation abundance [16]: -0.13
z-score of subpopulation abundance [11]: -0.45
z-score of subpopulation abundance [12]: -0.39
z-score of subpopulation abundance [13]: 0.74
z-score of subpopulation abundance [14]: 0.22
z-score of subpopulation abundance [15]: -0.4

CO/N=C(\C(=O)N[C@@H]1C(=O)N2C(C(=O)[O-])=C(C[N+]3(C)CCCC3)CS[C@H]12)c1csc(N)n1 [Cefepime Dihydrochloride Monohydrate]
mean cell size [1]: 12.4 ± 0.19
z-score of prototroph abundance [2]: -0.67
z-score of subpopulation abundance [3]: 0.62
z-score of subpopulation abundance [4]: 0.49
z-score of subpopulation abundance [5]: -0.42
z-score of subpopulation abundance [6]: 0.4
z-score of subpopulation abundance [7]: 0.05
z-score of subpopulation abundance [8]: 1.14
z-score of subpopulation abundance [9]: -0.45
z-score of subpopulation abundance [10]: 0.07
z-score of subpopulation abundance [16]: 0.83
z-score of subpopulation abundance [11]: 0.65
z-score of subpopulation abundance [12]: 0.34
z-score of subpopulation abundance [13]: 0.6
z-score of subpopulation abundance [14]: 1.06
z-score of subpopulation abundance [15]: 0.19

CC(C)(C)C1CCC(CC2=C(O)c3ccccc3C(=O)C2=O)CC1 (stereo unspecified) [Buparvaquone]
z-score of prototroph abundance [2]: -0.85
z-score of subpopulation abundance [3]: 2.2
z-score of subpopulation abundance [4]: 0.5
z-score of subpopulation abundance [6]: -0.05
z-score of subpopulation abundance [7]: 0.03
z-score of subpopulation abundance [17]: 0.78
z-score of subpopulation abundance [8]: 1.55
z-score of subpopulation abundance [9]: -0.75
z-score of subpopulation abundance [10]: 0.54
z-score of subpopulation abundance [16]: -0.13
z-score of subpopulation abundance [11]: 0.03
z-score of subpopulation abundance [12]: 0.05
z-score of subpopulation abundance [13]: 0.83
z-score of subpopulation abundance [15]: 0.04

CC(=O)OCC1=C(C(=O)O)N2C(=O)C(NC(=O)CSC(=NC(C)C)NC(C)C)C2SC1 (stereo unspecified) [Cefathiamidine]
z-score of prototroph abundance [2]: 0.65
z-score of subpopulation abundance [3]: -0.3
z-score of subpopulation abundance [4]: -0.86
z-score of subpopulation abundance [5]: 0.86
z-score of subpopulation abundance [6]: -0.66
z-score of subpopulation abundance [7]: -0.47
z-score of subpopulation abundance [17]: -1.11
z-score of subpopulation abundance [8]: -0.6
z-score of subpopulation abundance [9]: -0.62
z-score of subpopulation abundance [16]: -1.06
z-score of subpopulation abundance [11]: -1.21
z-score of subpopulation abundance [12]: -1.16
z-score of subpopulation abundance [13]: 0.21
z-score of subpopulation abundance [14]: -0.68
z-score of subpopulation abundance [15]: -1.54

From the supplement of paper PMC8975748
